Data: PubChem BioAssay (EPA / NIEHS)
Results filed as inconclusive are left out. The source made the active and inactive calls. How the source made its calls: active means hit-call score of the fitted dose curve at least 0.9, where 1 is the maximum; inconclusive means response in the unintended direction; inactive means score below 0.9.

Experiment: ATG_M_19_TRANS: Attagene TRANS-FACTORIAL HepG2 Assay for M19 Transcription Factor (Internal Marker) (AID 2282974)
Conditions: HepG2 Attagene TRANS-FACTORIAL M19 internal marker reporter
Method: ATG_TRANS is a cell-based, multiplexed-readout assay that uses HepG2, a human liver cell line, with measurements taken at 24 hours after chemical dosing in a 24-well plate.ATG_M_19_TRANS is one of 30 assay component(s) measured or calculated from the ATG_TRANS assay. It is designed to make measurements of mRNA induction, a form of inducible reporter, as detected with fluorescence intensity signals by Reverse transcription polymerase chain reaction (RT-PCR) and Capillary electrophoresis technology.Data from the assay component ATG_M_19_TRANS was analyzed into 1 assay endpoint. This assay endpoint, ATG_M_19_TRANS, was analyzed in the positive analysis fitting direction relative to DMSO as the negative control and baseline of activity. Using a type of inducible reporter, measures of mRNA for gain-of-signal activity can be used to understand the background control at the transcription factor-level as they relate to the gene . Furthermore, this assay endpoint can be referred to as a secondary readout, because this assay has produced multiple assay endpoints where this one serves a background control function. To generalize the intended target to other relatable targets, this assay endpoint is annotated to the background measurement intended target family, where the subfamily is internal marker.
Human liver HepG2 cells are transiently transfected with multiple reporter transcription units (MRTUs) in 6-well plates using FuGene 6 reagent (Roche; 3 ml FuGene/1 mg DNA). The MRTU constructs are regulated by a cis-regulating element (promoter). […] A major difference between the CIS and TRANS system is that in CIS activities of endogenous TFs are measured, whereas the TRANS assay evaluates changes in activities of exogenous, chimeric NR-Gal4 proteins. […] At the end of 24 hour incubation, total RNA was isolated using TriZol reagent (Invitrogen). The isolated RNA is then reverse-transcribed using oligo(dT) primer and Mo-MLV reverse transcriptase (Invitrogen) with DNAse I (Ambion) treatment for 30 min. The one-tenth of the produced cDNA was amplified by PCR using Taq DNA polymerase (Invitrogen) and two reporter sequence-specific primers. The PCR products were fluorescently labeled by primer extension with 6-arboxyfluorescein (6-FAM) 5'-labeled reporter sequence-specific primer (2 min at 95 C, 20 s at 68 C and 10 min at 72 C) and these products were digested with 5U of HpaI (New England Biolabs) for 2h at 37 C. The fragments were purified using Qiaquick PCR columns (Qiagen), analyzed on an ABI 3130xL genetic analyzer (Applied Biosystems) with peak positions identified by using a set of X-rhodamine (ROX)-labeled MapMarker1000 molecular weight standards (BioVentures). The raw capillary electrophoresis data was processed using Attagraph software (Attagene).

outcome, inactive:
[Cl][Nd]([Cl])[Cl]
OC1CCCC1
C=C1[C@H]2CC[C@@H]3[C@H]2C(C)(C)CCC[C@]13C
Cc1cc(C)c(C)c(O)c1
CC(C)(C)C(=O)C=Cc1ccc(Cl)cc1
C=CC(=O)NC(C)(C)CS(=O)(=O)O
CC(=O)[C@H]1[C@H](C#N)C[C@H]2[C@@H]3CC=C4C[C@@H](O)CC[C@]4(C)[C@H]3CC[C@@]21C
CCCCCCCCC(=O)OCC
N=c1ccn2c(n1)O[C@H]1[C@H](O)[C@@H](CO)O[C@H]12
CC(CC=O)c1ccccc1 (stereo not given)
O=C1C(N(CO)C(=O)NCO)N(CO)C(=O)N1CO (stereo not given)
CC1=Nc2ccc3ccccc3c2C1(C)C
CC/C=C\CCOC(=O)CCCCC
CC(C)C(=O)C(C)C
C1=CCCC1
CC(=O)[C@@]1(O)CC[C@H]2[C@@H]3C[C@H](C)C4=CC(=O)C=C[C@]4(C)[C@@]3(F)[C@@H](O)C[C@@]21C
O=C1CCCC1
CC(C)=CCC/C(C)=C\C#N
C=COCCCC
CC(=O)c1ccc2c(c1)CCCC2
CCCCCCCC(C)=O
CO[Si](OC)(OC)c1ccccc1
Nc1ncn([C@@H]2O[C@H](CO)[C@@H](O)[C@H]2O)c(=O)n1
C=C(C)[C@@H]1CCC2=CCC[C@@H](C)[C@]2(C)C1
COCC(C)N (stereo not given)
O=C1CCCN1CCO
CCOC(=O)c1ccc(N(C)C)cc1
O=c1[nH]nc(-c2ccc([N+](=O)[O-])o2)o1
CCCCCCCCCCCSCC(=O)O
O=S1(=O)OC(c2ccc(O)cc2)(c2ccc(O)cc2)c2ccccc21
Cc1cccc(OCCOc2cccc(C)c2)c1
O=c1c2ccccc2oc2ccccc12
CC(=O)OCC(=O)[C@@]12N=C(C)O[C@@H]1C[C@H]1[C@@H]3CCC4=CC(=O)C=C[C@]4(C)[C@H]3[C@@H](O)C[C@@]12C
CCOCC(=O)O
NCCCN1CCN(CCCN)CC1
C=CC(C)(CCC=C(C)C)OC(=O)CC(C)C (stereo not given)
Nc1ccc(N)c(Cl)c1
CCCCOCCOC(=O)COc1nc(Cl)c(Cl)cc1Cl
Cc1cc(C)c(C)c(C)c1
O=C1CC2CC1C1CCCC21 (stereo not given)
